In PubChem BioAssay (NCATS):
Inconclusive results are not listed. Active and inactive are the calls of the source. Calls come from the whole dose curve; as a rule, active = well fitted cell-killing curve with a large enough effect; inconclusive = small, poorly fitted or top-dose-only effect; inactive = flat fitted curve, though single readings scatter.

Assay: Cell Viability - Renal Proximal Tubule (AID 545); note: nearly all actives have a fitted effect of over 40% in size
Conditions: renal proximal tubule cells viability, primary cells of rat origin; series mostly up to 91.7 µM
From the text: NIH Chemical Genomics Center [NCGC]
NIH Molecular Libraries Screening Centers Network [MLSCN]
National Institutes of Environmental Health Sciences [NIEHS]
National Toxicology Program [NTP]
We have developed a 1536-well cell-based assay for quantitative high throughput screening (qHTS) against a number of cell lines to determine in vitro cytotoxicity of small molecules. This particular assay uses the renal proximal tubule cells which are derived from normal kidney cells freshly isolated from rat.
NCGC Assay Protocol Summary:
The CellTiter-Glo luminescent cell viability assay (Promega) is a homogeneous method to measure the number of viable cells in culture. The end point readout of this assay is based on quantitation of intracellular ATP, an indicator of metabolic activity, using the luciferase reaction. Luciferase catalyzes the oxidation of beetle Luciferin to oxyluciferin and light in the presence of ATP. The luminescent signal is proportional to amount of ATP present.
Using the CellTiter-Glo luminescent cell viability assay, the amount of cellular ATP was measured in the renal proximal tubule cells with complete culture medium following compound treatment for 40 hours. The assay was performed in opaque white Kalypsys 1536-well plates. In the screen, tamoxifen and doxorubicin were used as positive controls. Library compounds were measured for their ability to cause acute toxicity in the cell line, as reflected by a decrease in intracellular ATP levels, in a concentration-dependent manner. […] AC50 values were determined from concentration-response data modeled with the standard Hill equation.
qHTS protocol for CellTiter Glo renal proximal tubule cell assay
[Step] [Parameter] [Value] [Description]
1. Reagent; 5 uL; 1000 renal proximal tubule cells/well
2. Time; 5 hr; 37 °C incubation
4. Controls; 23 nL; Tamoxifen 0.34 uM to 100 uM & Doxorubicin 0.02 nM to 100 uM
5. Time; 40 hr; 37 °C incubation
6. Reagent; 5 uL; CellTiter Glo reagent
7. Time; 20 min; Room Temperature
8. Detection; Luminescence; Viewlux plate reader
Keywords: cell viability, cytotoxicity, renal proximal tubule cells, luminescence, NTPHTS, NTPHTS_NCGC, NIEHS, EPA, DSSTox, MLSMR, MLSCN, NIH Roadmap, qHTS, NCGC
In the case of `O=C(O)CCCCC1CCSS1` (configuration not stated), the outcome is reported as “inactive”.
With `Nc1ccc(S(=O)(=O)c2ccc(N)cc2)cc1` the outcome was “inactive”.
For `O=C1c2cccc(O)c2C(=O)c2c(O)cccc21`, the outcome was “inactive”.
For `FC(F)(F)C(Cl)Br` (configuration not stated), the outcome was “inactive”.
With `CC1CC(OC(=O)c2ccccc2O)CC(C)(C)C1` (configuration not stated) the outcome was “inactive”.
In the case of `O=C1C(c2[nH]c3ccccc3c2O)=Nc2ccccc21`, the outcome is reported as “inactive”.
For `Cc1cc(=O)[nH]c(=S)[nH]1`, the outcome was “inactive”.
With `CCCCCC(N)=O` the outcome was “inactive”.
For `Cc1c(N(C)C)c(=O)n(-c2ccccc2)n1C`, the outcome was “inactive”.
In the case of `CCCCCCCC(=O)OCC(COC(=O)CCCCCCC)OC(=O)CCCCCCC`, the outcome is reported as “inactive”.
In the case of `CC(=O)NS(=O)(=O)c1ccc(N)cc1`, the outcome is reported as “inactive”.
In the case of `CC(=O)Nc1ccccc1`, the outcome is reported as “inactive”.
For `C=CCNC(N)=S`, the outcome was “inactive”.
With `CC(=O)OCC(COC(C)=O)OC(C)=O` the outcome was “inactive”.
In the case of `CCCC(O)C(CC)CO` (configuration not stated), the outcome is reported as “inactive”.
In the case of `CCCCOC(=O)c1ccc(N)cc1`, the outcome is reported as “inactive”.
For `Cc1cc(C)nc(NS(=O)(=O)c2ccc(N)cc2)n1`, the outcome was “inactive”.
With `CCN(CC)C(=O)c1cccc(C)c1` the outcome was “inactive”.
In the case of `COc1ccc(O)cc1`, the outcome is reported as “inactive”.
With `O=C(c1ccccc1)C(O)c1ccccc1` (configuration not stated) the outcome was “inactive”.
With `CC(=O)Nc1cccc(O)c1` the outcome was “inactive”.
With `CC(=O)Nc1ccc(C(=O)O)cc1` the outcome was “inactive”.
